According to PubChem BioAssay:
For some of these results: Results with a measured potency or affinity are listed apart. Calls of active or inactive are those of the source.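 The calls were made as follows, unless noted: active = calcium signal ratio cut to more than 3 SD under the fully stimulated control mean yet still positive, in both repeats and the primary screen; inactive = the rest.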

Columns and labels:
[1] = tested on: TRPC4 beta (transient receptor potential cation channel C4), mouse; experiment: TRPC4 cation channel opening, retest – cell-based, Fluo4 calcium, HEK293 TRPC4beta/mu-opioid, duplicates, 10 µM, confirmation (AID 2426;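 active = fluorescence ratio normalized to control raised more than 50% in primary screen plus both repeat runs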); conditions: Fluo4 calcium fluorescence, at 10 µM; stronger effect = higher value
[2] = tested on: transient receptor potential cation channel C4 beta (TRPC4), mouse; experiment: TRPC4 cation channel opening, second retest – cell-based, second round, Fluo4, HEK293 TRPC4beta/mu-opioid, 1 µM, confirmation (AID 2461;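 active = primary screen active and over 50% activation in each of two duplicate runs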); conditions: Fluo4 calcium fluorescence, at 1 µM; stronger effect = higher value
[3] = tested on: TRPC4 (transient receptor potential cation channel C4 beta), mouse; experiment: potentiation of DAMGO EC20 TRPC4 response – cell-based, second round, Fluo-4, HEK293 TRPC4beta/mu-opioid, 1 µM, confirmation (AID 2554;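 active = primary screen hit whose fluorescence ratio, in both repeats, exceeds the weak agonist control mean by 3 SD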); conditions: DAMGO EC20, Fluo-4 calcium flux, at 1 µM; stronger effect = higher value
[4] = tested on: TRPC4 beta (transient receptor potential cation channel C4), mouse; experiment: potentiation of DAMGO EC20 TRPC4 response – cell-based, Fluo-4, HEK293 TRPC4beta/mu-opioid, confirmation (AID 2555;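 active = primary screen hit whose calcium fluorescence ratio, in both repeats, exceeds the weak agonist control mean by 3 SD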); conditions: DAMGO EC20, Fluo-4 calcium flux, at 10 µM; stronger effect = higher value
[5] = biological target: Short transient receptor potential channel 4 (Mus musculus) (UniProt Q9QUQ5); experiment: blockers of DAMGO-evoked TRPC4 calcium flux – cell-based, Fluo4, HEK293 TRPC4beta/mu-opioid, confirmation (AID 2636;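 active = calcium signal cut by more than 3 SD below the full-agonist control yet still positive, in both repeats and the earlier primary screen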); conditions: at 10 µM; stronger effect = higher value
[6] = biological target: Short transient receptor potential channel 4 (Mus musculus) (UniProt Q9QUQ5); experiment: blockers of DAMGO-evoked TRPC4 calcium flux – cell-based, second round, Fluo4, HEK293 TRPC4beta/mu-opioid, 1 µM, confirmation (AID 2637); conditions: at 1 µM; stronger effect = higher value;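 as to inhibition: percent of integrated ratio relative to wells lacking test compound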
[7] = biological target: Short transient receptor potential channel 4 (Mus musculus) (UniProt Q9QUQ5); experiment: calcium entry via TRPC4 opening agents – cell-based, HEK293 TRPC4/mu-opioid, Fluo-4 calcium, dose response (AID 434937;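 active = primary screen activator hit with a dose response curve and TRPC4 channel activation at any tested dose; inactive = no activation, no dose response, or not a primary hit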)
[8] = biological target: Short transient receptor potential channel 4 (Mus musculus) (UniProt Q9QUQ5); experiment: potentiation of DAMGO-evoked TRPC4 calcium signal – cell-based, HEK293 TRPC4/mu-opioid, Fluo-4 calcium, EC20 DAMGO, dose response (AID 434941;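 active = earlier screen potentiator hit that boosts the TRPC4 ion channel at some dose, with a dose response; inactive = no potentiation, no dose response, or not a prior hit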;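 also: calcium entry triggered by an EC20 dose of DAMGO at the co-expressed mu-opioid receptor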)
[9] = biological target: Short transient receptor potential channel 6 (Mus musculus) (UniProt Q61143); experiment: TRPC6 blockade by TRPC4 inhibitor hits – cell-based, HEK293, membrane potential dye, duplicate, selectivity assay for TRPC4 inhibitor project, confirmation (AID 434948;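 active = active in primary screen and both duplicates, each dropping signal beyond three positive-control SD with fluorescence still positive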); conditions: HEK293 TRPC6, membrane potential dye fluorescence, at 10 µM, stimulated with maximal-effect acetylcholine; stronger effect = higher value
[10] = biological target: Short transient receptor potential channel 6 (Mus musculus) (UniProt Q61143); experiment: TRPC6 opening by TRPC4 activator hits – cell-based, HEK293, membrane potential dye, duplicate, selectivity assay for TRPC4 activator project, confirmation (AID 434950;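 active = membrane potential signal rise above negative control mean plus 3 SD in both duplicates, also active in the earlier TRPC4 screen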); conditions: HEK293 TRPC6, membrane potential fluorescence, at 10 µM; activation: stronger effect = higher value; outcome: activation
[11] = biological target: Short transient receptor potential channel 6 (Mus musculus) (UniProt Q61143); experiment: positive modulators of mouse TRPC6 channel – HEK293 cells, membrane potential dye, duplicate, selectivity assay for TRPC4 potentiator project, confirmation (AID 434952;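 active = compound raising the membrane signal above positive-control mean plus 3 SD in both repeats, and a primary screen hit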); conditions: HEK293 TRPC6, membrane potential dye fluorescence, at 10 µM, maximal acetylcholine added after compound; stronger effect = higher value
[12] = biological target: Short transient receptor potential channel 4 (Mus musculus) (UniProt Q9QUQ5); experiment: calcium flux activators in TRPC4/5HT1a cells, counter-screen for TRPC4 activator project, cell-based, second counter screen, HEK293 TRPC4/5HT1a, Fluo-4 (AID 434977;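 active = calcium signal rise above buffer-control mean plus 5 SD in both duplicates, and also a hit in the primary screen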); conditions: Fluo-4 calcium flux, at 10 µM; stronger effect = higher value
[13] = serotonin-gated TRPC4 signal block – cell-based, second counter screen, HEK293 TRPC4/5HT1a, Fluo-4, counter-screen for TRPC4 inhibitor project, confirmation (AID 434978;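 active = primary screen active whose calcium signal fell more than 3 SD beyond the full-serotonin control mean in both duplicate plates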;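 as to outcome: serotonin given first at submaximal then at maximal dose after compound preincubation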); conditions: Fluo-4 calcium flux, at 10 µM, serotonin added to trigger calcium flux; stronger effect = higher value
[14] = tested on: TRPC4 (mouse), co-expressed with 5HT1a in HEK293; experiment: enhancement of serotonin-evoked TRPC4 response – cell-based, second counter screen, HEK293 TRPC4/5HT1a, Fluo-4, counter-screen for TRPC4 potentiator project, confirmation (AID 434979;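 active = signal rise over 3 SD above mean of control wells given weak agonist, in both repeats and first screen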); conditions: Fluo-4 calcium flux, at 10 µM, serotonin added at its EC20 dose; stronger effect = higher value
[15] = nonspecific calcium rise without TRPC4 – cell-based, HEK293 mu-opioid receptor line, counter-screen for TRPC4 activator project, confirmation (AID 449723;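 active = hit in primary screen, with calcium signal over 5 SD above buffer well mean in both duplicates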;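 also: counter screen cells carry the mu-opioid receptor alone and lack TRPC4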); conditions: HEK293 mu-opioid cells, Fluo-4 calcium fluorescence, at 10 µM; stronger effect = higher value
[16] = nonspecific potentiation of DAMGO calcium response – cell-based, HEK293 mu-opioid receptor line, counter-screen for TRPC4 allosteric potentiator project, confirmation (AID 449724;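 active = calcium signal rise more than 3 SD above the low-dose agonist control mean, in both duplicate plates and the primary screen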); conditions: HEK293 mu-opioid receptor cells, Fluo-4 calcium flux, at 10 µM, compound added before EC20 DAMGO stimulus; stronger effect = higher value

Short transient receptor potential channel 6 (Mus musculus), sequence (Q61143 whole entry, looked up): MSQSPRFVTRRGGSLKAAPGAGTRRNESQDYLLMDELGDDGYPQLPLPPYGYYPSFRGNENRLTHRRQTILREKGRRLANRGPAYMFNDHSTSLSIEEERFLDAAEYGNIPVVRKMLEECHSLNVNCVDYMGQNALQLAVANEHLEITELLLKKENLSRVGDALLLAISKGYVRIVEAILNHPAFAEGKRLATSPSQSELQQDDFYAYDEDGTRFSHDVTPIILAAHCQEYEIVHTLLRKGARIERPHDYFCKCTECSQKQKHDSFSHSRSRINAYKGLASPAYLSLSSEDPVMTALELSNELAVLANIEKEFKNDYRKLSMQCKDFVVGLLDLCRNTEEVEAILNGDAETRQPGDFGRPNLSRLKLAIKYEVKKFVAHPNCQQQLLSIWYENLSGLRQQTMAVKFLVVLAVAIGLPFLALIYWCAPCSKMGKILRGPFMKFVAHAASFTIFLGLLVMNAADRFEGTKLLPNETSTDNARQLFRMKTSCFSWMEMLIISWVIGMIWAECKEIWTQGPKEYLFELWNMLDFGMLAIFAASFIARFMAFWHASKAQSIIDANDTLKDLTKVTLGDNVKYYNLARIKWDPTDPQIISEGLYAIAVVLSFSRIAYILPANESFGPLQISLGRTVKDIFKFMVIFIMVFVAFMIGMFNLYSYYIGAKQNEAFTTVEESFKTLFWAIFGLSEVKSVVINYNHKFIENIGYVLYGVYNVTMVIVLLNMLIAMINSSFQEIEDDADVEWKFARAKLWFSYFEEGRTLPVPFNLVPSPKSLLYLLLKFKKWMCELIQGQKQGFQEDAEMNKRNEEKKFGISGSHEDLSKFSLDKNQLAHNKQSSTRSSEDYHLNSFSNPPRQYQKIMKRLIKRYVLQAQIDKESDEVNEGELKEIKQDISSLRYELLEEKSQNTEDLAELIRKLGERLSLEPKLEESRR
Short transient receptor potential channel 4 (Mus musculus), sequence (Q9QUQ5 whole entry, looked up): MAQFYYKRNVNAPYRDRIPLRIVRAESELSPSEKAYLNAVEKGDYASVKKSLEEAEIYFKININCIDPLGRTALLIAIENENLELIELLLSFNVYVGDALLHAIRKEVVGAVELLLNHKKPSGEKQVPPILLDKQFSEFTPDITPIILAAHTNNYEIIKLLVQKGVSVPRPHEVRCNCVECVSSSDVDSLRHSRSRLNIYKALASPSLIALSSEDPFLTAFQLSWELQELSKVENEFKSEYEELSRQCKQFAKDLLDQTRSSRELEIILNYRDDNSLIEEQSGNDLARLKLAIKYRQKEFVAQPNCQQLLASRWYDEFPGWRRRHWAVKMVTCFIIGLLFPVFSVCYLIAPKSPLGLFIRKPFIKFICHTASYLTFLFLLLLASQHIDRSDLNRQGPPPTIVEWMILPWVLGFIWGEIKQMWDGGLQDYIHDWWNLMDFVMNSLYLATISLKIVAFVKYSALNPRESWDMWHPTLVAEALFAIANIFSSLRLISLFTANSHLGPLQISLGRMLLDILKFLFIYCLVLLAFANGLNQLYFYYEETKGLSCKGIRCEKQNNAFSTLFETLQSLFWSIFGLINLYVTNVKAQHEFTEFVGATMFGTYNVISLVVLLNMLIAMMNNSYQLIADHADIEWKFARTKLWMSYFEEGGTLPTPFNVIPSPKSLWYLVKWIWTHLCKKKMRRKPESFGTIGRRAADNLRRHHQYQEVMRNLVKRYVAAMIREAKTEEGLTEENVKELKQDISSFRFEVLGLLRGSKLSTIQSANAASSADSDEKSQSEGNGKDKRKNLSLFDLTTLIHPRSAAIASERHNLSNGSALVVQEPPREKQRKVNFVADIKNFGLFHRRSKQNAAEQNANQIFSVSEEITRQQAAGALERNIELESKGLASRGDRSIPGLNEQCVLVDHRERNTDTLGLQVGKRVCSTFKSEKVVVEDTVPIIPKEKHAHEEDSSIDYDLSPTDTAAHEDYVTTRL

Row | SMILES | outcome [1] | outcome [2] | outcome [3] | outcome [4] | inhibition [5] | inhibition [6] | outcome [7] | outcome [8] | outcome [9] | outcome [10] | outcome [11] | outcome [12] | inhibition [13] | outcome [14] | outcome [15] | outcome [16] | outcome [6] | outcome [13]
1 | Cc1ccccc1C(=O)NC1CC2CCC(C1)N2Cc1ccccc1 (configuration not stated) | inactive | inactive | inactive | inactive | 68% (active) | 47% (active) | inactive | inactive | inactive | inactive | inactive | inactive | 43.3% (active) | inactive | inactive | inactive |  | 
2 | CC(Oc1ccc(Cl)cc1Cl)c1nc(-c2ccccn2)no1 (configuration not stated) | inactive | inactive | inactive | inactive | 89% (active) | 53% (active) | inactive | inactive | inactive | inactive | inactive | inactive | 22.7% (active) | inactive | inactive | inactive |  | 
3 | O=C(Nc1ccccc1N1CCN(C(=O)c2ccccc2)CC1)c1ccc(Br)o1 | inactive | inactive | inactive | inactive | 82% (active) | 57% (active) | inactive | inactive | inactive | inactive | inactive | inactive | 31.6% (active) | inactive | inactive | inactive |  | 
4 | O=C(Cn1c(NCCCO)nc2ccccc21)c1ccc(Br)cc1 | inactive | inactive | inactive | inactive | 88% (active) | 52% (active) | inactive | inactive | inactive | inactive | inactive | inactive | 28.7% (active) | inactive | inactive | inactive |  | 
5 | Cc1nn(C(=O)c2cccc([N+](=O)[O-])c2)c(C)c1Sc1ccccc1 | inactive | inactive | inactive | inactive | 88% (active) |  | inactive | inactive | inactive | inactive | inactive | inactive | 32.5% (active) | inactive | inactive | inactive | inactive | 
6 | Clc1ccc(COc2ccccc2CNCc2cccnc2)cc1 | inactive | inactive | inactive | inactive | 94% (active) |  | inactive | inactive | inactive | inactive | inactive | inactive | 27.8% (active) | inactive | inactive | inactive | inactive | 
7 | CC(=O)N1CCN(c2ccccc2NC(=O)c2cccs2)CC1 | inactive | inactive | inactive | inactive | 76% (active) | 43% (active) | inactive | inactive | inactive | inactive | inactive | inactive |  | inactive | inactive | inactive |  | inactive
